# D3 antag = D3 dopamine receptor (human) antagonism | AID 652054 | hit rate 2.5% among 360,000 | max response, negative = inhibition, % | P35462 | D3R cells, DiscoveRx beta-arrestin luminescence, antagonist mode; active compounds read low; in the data active means max response below about -50%; inconclusive means no clear call, values can overlap the other calls
#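 Cells plated overnight at 1500 cells/well, then exposed to library compounds with dopamine controls for 90 minutes at 37 degrees C. DiscoveRx reagent added for 30–60 minutes at room temperature; luminescence read, quantitative HTS format.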
# RGS4 inh = human RGS4 inhibition. P49798. Transcreener GDP fluorescence polarization, RGS4-accelerated GTP hydrolysis. Potency, µM (series often up to 114 µM), actives largely listed as inhibitors. hit rate 0.039% among 390,000; further: nearly all actives have a fitted effect of over 75% in size
# Target sequence (P49798 whole entry, looked up): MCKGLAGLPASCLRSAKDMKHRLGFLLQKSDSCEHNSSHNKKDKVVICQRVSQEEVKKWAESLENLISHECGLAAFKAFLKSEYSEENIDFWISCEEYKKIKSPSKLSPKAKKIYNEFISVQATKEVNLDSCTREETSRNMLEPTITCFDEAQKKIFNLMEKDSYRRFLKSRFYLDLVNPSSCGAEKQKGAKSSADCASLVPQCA
#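 MLSMR compounds (23 nl, pin-transferred) preincubated 10 min at room temperature with a 500nM (2x) first reagent, then RGS4 at 900nM (2x) plus Transcreener GDP mix added; fluorescence polarization (620/688 nm) read before and after 90 min at 30 °C.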
# PTHR1 agonist = PTHR1 (human) receptor agonism; hit rate 0.075% among 410,000; AID 743266; Q03431; Potency, µM (series often up to 115 µM), most hits filed as activators; HEK293 GP2 PTHR1 cells, GloSensor cAMP luminescence, 1 h; further: nearly all actives have a fitted effect of over 55% in size
#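 HEK-293-derived GP2 cells expressing PTHR1 and a GloSensor cAMP reporter, 3,000/well, plated overnight, given luciferin plus IBMX (each 0.5 mM as added) for 1 h at 37 °C, then compound for 1 h at 37 °C. Luminescence was read after 15 min at room temperature.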
# BRCA1 expr act = BRCA1 expression activation; MCF7-BRCA1-FFLuc reporter, luminescence, 48 h; response scale: scaled: vehicle 0%, 10 µM genistein 100%; Potency, µM (top dose mostly 46.1 µM), actives largely listed as activators; hit rate 1.1% among 380,000; AID 624202; further: nearly all actives have a fitted effect of over 80% in size
#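 Activators of BRCA1 expression were detected as increased firefly luciferase luminescence in engineered MCF7 cells after 48 h compound incubation. Signals were scaled to genistein 10 microM as full activation.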
# DRD3 agonist = activates the human D3 dopamine receptor | D3R DiscoveRx beta-arrestin cells, luminescence, 90 min | hit rate 0.58% among 410,000 | AID 652048 | max activation, % | P35462; in the data active means max activation above about 30%
#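 Cells at 1500/well, incubated overnight, then treated with pinned compounds (dopamine as control) for 90 min at 37 degrees C. DiscoveRx reagent added for 30 - 60 minutes at room temperature; luminescence read.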
# B2AR arrestin = beta2AR (human) beta-arrestin recruitment activity. Potency, µM (top dose mostly 46.1 µM), most hits filed as activators. beta-arrestin recruitment to beta2AR, cell-based reporter. P07550. hit rate 0.02% among 330,000; further: nearly all actives have a fitted effect of over 65% in size
# A number is an active result; – = inactive; ? = inconclusive; · = no result given. Most compounds without a hit are left out; they make up all but 3.7% or so of the library. Unless noted, the call rests on the fitted dose curve; in most records, active means well fitted curve in the direction sought with a large enough effect; inconclusive means small, poorly fitted or top-dose-only effect, or another doubt; inactive means no such curve, though single readings can be large; an effect the other way counts as inactive or inconclusive.
SMILES,D3 antag,RGS4 inh,PTHR1 agonist,BRCA1 expr act,DRD3 agonist,B2AR arrestin
O=c1cc(-c2ccccc2)n(S(=O)(=O)c2ccc3ccccc3c2)o1,-77.0,?,–,–,–,·
COc1ccc(N(CC(=O)N2CCN(Cc3ccccc3)CC2)S(C)(=O)=O)c(OC)c1,–,–,–,–,–,–
Cn1c(SCc2nc3ccccc3c(=O)[nH]2)nc2ccccc21,–,–,–,–,–,–
CCCNC(=S)NCCN1CCCCC1,-62.5,–,–,–,–,–
N#Cc1ccc(C=NN2CCCCCC2)cc1,–,–,–,6.3µM,–,·
Cn1c(COc2ccccc2)nnc1SCC(=O)NC1CCCC1,–,–,–,–,–,–
CCOC(=O)c1c[nH]n2c(=S)ncnc12,–,·,–,–,–,·
Cc1cc(C)cc(C(=O)N2CCN(Cc3ccc4c(c3)OCO4)CC2)c1,–,–,–,–,–,–
CCc1ccccc1NC(=O)C(=O)NCCc1sc(-c2cccc(C)c2)nc1C,·,–,–,–,–,·
CN(C)c1cc[n+](CC(=O)N2CCCc3ccccc32)cc1,?,–,–,–,–,–
Cc1cc(O)c(NC(=S)NC(=O)c2ccc(-c3ccc(Cl)cc3)o2)cc1C,-76.3,–,–,–,–,–
CC(C)[C@H]1CN=C2N(C[C@H](C)NC(=O)CCC3CCCCC3)[C@H](Cc3ccc(O)cc3)CN21,-94,–,–,–,–,–
OCCC1CN(Cc2ccc(Oc3ncccn3)cc2)CCN1Cc1ccc(F)c(F)c1 (stereo not given),-72,–,–,–,–,–
COc1cccc(NC(=O)c2ccc(NC(=O)C(C)C)cc2)c1,–,–,–,10µM,–,–
COc1ccc(CN2CCN(c3ncccn3)CC2)c(C)c1C,–,–,–,–,71,–
Cc1nnc(NC(=O)c2sc3ccccc3c2Cl)s1,-73,–,–,–,–,–
Cc1ccc(C(=O)c2ccccc2C(=O)OCC(=O)NCCc2ccc(Cl)cc2Cl)cc1,–,–,–,–,–,–
COc1ccc(CNC(=O)C2CCN(C(=O)N3CCOc4ccc(Cl)cc43)CC2)cc1,·,–,–,·,–,·
CSc1ccc(/C=N/n2c(Cc3ccc(Br)cc3)n[nH]c2=S)cc1,?,–,–,–,–,–
FCCCOc1ccc(/C=N/OCc2ccc(Cl)cc2)cc1,–,–,–,–,–,–
OC(COc1ccc2c(c1)OCO2)CN1CCN(c2ccccc2)CC1 (stereo not given),-63,–,–,–,–,–
O=C(NC1CCN(Cc2ccc(Cl)c(Cl)c2)CC1)c1ccccc1,-99,–,–,–,–,–
CCc1ccccc1OCCCCN1CCCCC1,-87,–,–,–,–,–
CCc1nnc(NC(=O)c2cccc(NC(=O)C(C)C)c2)s1,–,–,–,11µM,–,–
O=C(CCSCc1ccccc1Cl)NCCc1ccccc1,·,–,–,·,–,·
SMILES,D3 antag,RGS4 inh,PTHR1 agonist,BRCA1 expr act,DRD3 agonist,B2AR arrestin
CCOC(=O)C(=O)Nc1c(C(=O)Nc2cccc(F)c2)oc2ccccc12,·,–,?,–,–,·
C=CCNC(=S)N1CCN(Cc2ccccc2)CC1,–,–,–,–,–,–
O=[N+]([O-])c1ccc(/C=N/N2CCCCC2)cc1,–,–,–,10µM,–,–
CC(=O)c1nc(N2C(=O)CC(Cc3cccc(C)c3)C2=O)sc1C (stereo not given),-55.4,–,–,–,–,–
Cc1coc2cc3oc(=O)c(CCC(=O)NC4CC4)c(C)c3cc12,–,–,–,?,–,–
CN(CCOc1ccc(F)cc1)Cc1ccccc1,-69,–,–,–,–,–
CC(C)n1cc(C(=O)c2cc(Br)ccc2O)cc(C#N)c1=O,-67,–,–,–,–,–
